Source: PubChem BioAssay AID2094 (Broad Institute, 2009)
The campaign covered roughly 300,000 compounds. About 1,200 (0.4%) were called active. Shown is part of a subset that was picked to be rich in actives. Unmarked numbers belong to inactive results. Cut-off read from the data, not from the text of the source: active = activity change below about -75% (passing the limit was not always enough); inconclusive = no clear call, values can overlap the other calls.

Experiment: modulation of AI-2 quorum-sensing luminescence – JMH597 strain, luminescence/OD600 ratio, primary screen (AID 2094);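 note: luminescence divided by OD600 gain over 9 h not by final OD600 alone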
Settings: Vibrio harveyi JMH597 AI-2 luminescence/OD600 ratio, 9 h; at 7.5 µM; stronger effect = lower value; 0 = neutral-control median; strain lacks LuxN and CqsS sensors

Row | SMILES | activity change
1 | COc1ccc2ccccc2c1/C=N/NC(=O)c1cc(C)[nH]n1 | 11.2%
2 | O=C(CC1SCCNC1=O)Nc1ccc(Cl)cc1 (stereo not given) | -15%
3 | O=C(Cc1ccc(F)cc1)N/N=C/c1ccc2c(c1)OCO2 | 14.4%
4 | Cc1ccccc1C(=O)Nc1ccc(N2CCCCCC2)cc1 | -80.7% (active)
5 | Cc1cc(C(=O)N/N=C/c2cc([N+](=O)[O-])cc(C)c2O)n[nH]1 | -86.5% (active)
6 | O=C(Nc1ccccc1F)c1ccc2c(c1)OCO2 | -3.7%
7 | Cc1cc(C)nc(S/C=C/C(=O)c2ccccc2)n1 | 4.08%
8 | Cc1nn(CC(=O)Nc2ccc(F)cc2)c(=O)c2ccccc12 | -95.2% (active)
9 | CCOc1ccc(/C=N/NC(N)=S)cc1 | -94.8% (active)
10 | COCC1CCN(C(=O)c2ccc3oc(Cc4ccccc4)nc3c2)C1 (stereo not given) | 0.814%
11 | COc1ccc(CCC(=O)c2ccc(OC)cc2)cc1 | -82.8% (active)
12 | CCCNC(=S)N1CCC(NC(=O)C23CC4CC(CC(C4)C2)C3)CC1 | 28.5%
13 | CCOc1ccc(/C=N/OCC(=O)NCc2cccs2)cc1 | 5.49%
14 | CC1COc2ccccc2N1C(=O)c1ccc(F)cc1 (stereo not given) | 25.4%
15 | CCCC1NC(=O)NC(C)=C1C(=O)OCC (stereo not given) | 2.55%
16 | O=C(CCNS(=O)(=O)c1ccc(Br)s1)NCc1ccccc1Cl | 32.2%
17 | Cc1ccccc1C(=O)NC(=S)Nc1ccc(N2CCN(C(=O)c3ccccc3)CC2)cc1 | 13.3%
18 | O=C(Nc1ccccc1Cl)Nc1cccc2cccnc12 | 24.3%
19 | Cc1cc(C)c(C(N)=O)c(Cl)n1 | -0.00035%
20 | Cc1nnc(NC(=O)/C=C/c2ccco2)s1 | 12.9%

Row | SMILES | activity change
21 | CCCCCc1ccc(-c2ccc(C(=O)O)cc2)nc1 | -76% (active)
22 | O=C(Cc1cccs1)Nc1ccc([N+](=O)[O-])cc1 | 10.5%
23 | CC(C)(C)c1cc(C(=O)N/N=C/c2ccc([N+](=O)[O-])s2)n[nH]1 | 16.7%
24 | OC(CN=c1sc2ccccc2n1CC(O)COc1ccccc1)COc1ccccc1 (stereo not given) | 4.84%
25 | O=C(/C=C/c1ccc2c(c1)OCO2)NCc1cn2cc(Cl)ccc2n1 | 2.46%
26 | CCN(CC(=O)Nc1cccc(S(=O)(=O)N2CCCCC2)c1)Cc1ccccc1 | 24.8%
27 | CC(=O)c1ccc(S(=O)(=O)N(C)CCCC(=O)N(C)Cc2ccccc2F)cc1 | 21.5%
28 | Oc1ccc(N=Nc2nccs2)c(O)c1 | -86.3% (active)
29 | COCC(=O)N1CCCC(C(=O)c2ccc(C(F)(F)F)cc2)C1 (stereo not given) | 13.4%
30 | CN(Cc1cccnc1)C(=O)c1cc(COc2ccc3ncccc3c2)on1 | 38.5%
31 | COc1cc(C(=S)NCc2ccccc2)cc(Br)c1O | -79.9% (active)
32 | CCN(CC(=O)NCc1cccs1)C(=O)c1cccc(S(=O)(=O)Nc2ccccc2OC)c1 | 5.29%
33 | C/C(CC1CC(C)(C)OC1=O)=N/Nc1nc(-c2ccccc2)cs1 (stereo not given) | 26.9%
34 | O=C(/C=C/c1ccco1)Nc1cccc(-c2nc3ccccc3[nH]2)c1 | 4.93%
35 | O=C(NC1CCN(C(=S)Nc2ccc(Cl)cc2)CC1)C1CCCCC1 | 16.7%
36 | O=C(Nc1ccc(Oc2ccccc2)cc1)c1ccco1 | -96.6% (active)
37 | CCSc1nsc(NC(=O)Nc2ccccc2OC)n1 | 11.5%
38 | CCN(CC)c1ccc(NC(=O)c2ccc(=O)[nH]c2)cc1S(=O)(=O)Nc1ccc(OC)cc1 | 18.7%
39 | Cc1ccc(Oc2cnn(-c3ccccc3)c(=O)c2Br)cc1 | -95.8% (active)
40 | CCCc1ccc(OCC(=O)NNC(=S)NC(=O)c2ccco2)cc1 | -5.63%

Row | SMILES | activity change
41 | CCc1nnc(NS(=O)(=O)c2ccc(NC(=O)c3cccc(OC(F)(F)C(F)F)c3)cc2)s1 | 24.2%
42 | O=C1CCCc2nn(-c3ccccc3)nc21 | 8.67%
43 | CO/N=C/CC(=O)c1ccc(OC)cc1 | 8.95%
44 | COc1ccc(C)cc1N(CC(=O)NC(C)c1ccccc1)S(C)(=O)=O (stereo not given) | 17.3%
45 | Cc1ccc(-c2nc3c(cnn3-c3ccccc3)c(=O)o2)cc1 | 9.58%
46 | C=CCO/N=C/C1=C(O)C(C(=O)OC)C(C)(C)CC1=O (stereo not given) | 9.19%
47 | CCOc1ccc(/C=N\NC(=O)c2c(C)nc3cc(C)ccn23)cc1 | 2.9%
48 | Cc1cc(-c2ccccc2)nc(N2CCC(C(=O)NC34CC5CC(CC(C5)C3)C4)CC2)n1 | 31.5%
49 | COC(=O)c1ccc(NC(=O)CSc2nnc(C3CC3)n2C)cc1 | 40.9%
50 | O=C(Cc1ccc2c(c1)CCCC2)Nc1ccccc1Cl | -3.68%
51 | COC(=O)c1ccc(CSc2nncn2C)cc1 | 9.24%
52 | O=C(O)/C=C/c1ccc2c(c1)OCCO2 | 6.59%
53 | CC(=O)Nc1ccc(NC(=O)COc2ncnc3ccccc23)cc1 | -8.91%
54 | O=C(/C=C/c1ccc2c(c1)OCO2)NCc1ccc(F)cc1 | -82.8% (active)
55 | Oc1ccc2ccc3cccc[n+]3c2c1 | 42.1%
56 | Cc1ccc(OCc2cc(C(=O)N(C)CCc3ccccc3)no2)cc1C | 36%
57 | COc1cccc(NC(=O)NCCN2CCCCC2)c1 | 8.92%
58 | O=C(COc1ncnc2ccccc12)NC(=O)NCc1ccccc1 | -86.9% (active)
59 | O=C(Nc1ccccc1Cl)/C(Cl)=C(\Cl)S(=O)c1ccccc1 (stereo not given) | -84.8% (active)
60 | O=C(/C=C/c1ccco1)Nc1ccc(Oc2ccccc2)cc1 | -83.2% (active)
